Screening data: PubChem, National Center for Advancing Translational Sciences (NCATS)
ELG1 repair inh – inhibitors of ELG1-dependent DNA repair in HEK293T cells; HEK293T ELG1-luciferase reporter, luminescence, 16 h; DNA damage induced by 5-fluorouridine; Potency, µM (doses to about 46.1 µM), for the others: top-dose activity change, negative = inhibition, usual class: inhibitors; 2.3% of 330,000 active; AID 504467; further: potency means the concentration at half of the fitted maximal effect; nearly all actives have a fitted effect of over 55% in size
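Reporter activity after DNA damage by 5-fluorouridine is monitored. Compound-treated cells incubate 16 hr at 37 °C, then ONE-Glo is added for 30 min before luminescence reading.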
RORg inh – ROR gamma (mouse) transcription inhibition; P51450; Drosophila S2 Gal4-RORgamma UAS-luciferase reporter, 20 h; Potency, µM (series often up to 53.6 µM), for inactives: top-dose activity change, negative = inhibition, most hits filed as inhibitors; 5.4% of 310,000 active; AID 2551; further: potency means the concentration at half of the fitted maximal effect; nearly all actives have a fitted effect of over 60% in size
Target sequence (P51450 whole entry, looked up, the tested form may be a part): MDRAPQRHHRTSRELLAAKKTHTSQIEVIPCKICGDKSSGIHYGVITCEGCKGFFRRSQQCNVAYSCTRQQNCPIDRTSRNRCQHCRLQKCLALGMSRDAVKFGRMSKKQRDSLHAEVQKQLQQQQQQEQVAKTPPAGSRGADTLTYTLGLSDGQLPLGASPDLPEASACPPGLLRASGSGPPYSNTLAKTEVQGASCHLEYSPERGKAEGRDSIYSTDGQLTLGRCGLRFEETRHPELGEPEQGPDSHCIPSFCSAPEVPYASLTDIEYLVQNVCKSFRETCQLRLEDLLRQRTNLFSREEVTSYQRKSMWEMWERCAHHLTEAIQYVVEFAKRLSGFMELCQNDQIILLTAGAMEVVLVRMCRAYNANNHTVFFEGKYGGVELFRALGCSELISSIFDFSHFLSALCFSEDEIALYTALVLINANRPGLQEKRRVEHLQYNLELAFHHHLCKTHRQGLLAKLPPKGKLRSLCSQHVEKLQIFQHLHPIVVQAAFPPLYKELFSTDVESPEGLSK
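In this cell-based reporter format, copper sulfate (700 uM final) drives Gal4–ROR gamma fusion expression from a metallothionein promoter in Drosophila Schneider cells; compounds preincubated 1 hr, reporter read after 20 hr at ambient temperature.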
DT40 TDP1 no CPT – qHTS for Inhibitors of human tyrosyl-DNA phosphodiesterase 1 (TDP1): qHTS in cells in absence of CPT; Potency, µM (series often up to 46.2 µM), inactives show at the highest dose activity change, negative = growth inhibition, most hits filed as inhibitors; DT40 Tdp1-/- hTDP1 cells, no CPT, ATP luminescence, 48 h; 15% of 420,000 active; further: potency means the concentration at half of the fitted maximal effect; nearly all actives have a fitted effect of over 55% in size
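No-CPT arm: Tdp1-/-;hTDP1 DT40 cells (400/well) plus compounds, incubated ≥48 hr at 37 °C. Readout CellTiter-Glo luminescence.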
VP16 counter – Gal4-VP16 reporter inhibition counter-screen | AID 2546 | 3.5% of 310,000 active | Potency, µM (series often up to 53.6 µM), inactives show at the top dose activity, negative = inhibition, most hits filed as inhibitors | Drosophila S2 Gal4-VP16 UAS-luciferase, luminescence, 20 h;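 further: Gal4-VP16 expression switched on by copper sulfate through the metallothionein promoter; potency means the concentration at half of the fitted maximal effect; nearly all actives have a fitted effect of over 50% in size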
IL-1B inflam inh – blocks inflammasome-driven IL-1 beta release. THP-1 LPS/ATP IL-1B secretion, AlphaLISA, 16 h; stronger effect = lower value. AID 743279. activity change, % at 57.5 µM. 4.7% of 360,000 active; in the data active means activity change below about -50%; inconclusive means mostly about -30% to -49%
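THP-1 cells pretreated 1 hr with compounds (up to 57.5 uM final), then stimulated with LPS (250 ng/mL final) plus ATP (1.25 mM final); secreted IL-1B measured by AlphaLISA after 16 hr, decreased signal indicating inhibition.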
TDP1 cell CPT – growth inhibition of DT40 Tdp1-/-;hTDP1 cells with camptothecin (screen for TDP1 inhibitors); chicken DT40 Tdp1-/-;hTDP1 cells + 20 nM CPT, ATP luminescence, 48 h; 12% of 420,000 active; Potency, µM (series often up to 46.2 µM), without a hit: top-dose activity change, negative = growth inhibition, usual class: inhibitors; AID 686979; further: potency means the concentration at half of the fitted maximal effect; nearly all actives have a fitted effect of over 55% in size
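Cell growth measured by CellTiter-Glo luminescence after a minimum 48 h, 37 C compound exposure with 20 nM CPT in Tdp1-knockout DT40 cells stably expressing hTDP1, seeded 400/well; qHTS titration format.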
* hit, by the source's call; i = inactive; ? = inconclusive; nt = not tested or not shown; ! = not confirmed by another sample; [ ] = another dose, or the depositor's remark. Shown are actives, neighbours in structure and some others; about 21% of the full set was active somewhere. Unless noted, the call rests on the fitted dose curve; in most records, active means well fitted curve in the direction sought with a large enough effect; inconclusive means small, poorly fitted or top-dose-only effect, or another doubt; inactive means no such curve, though single readings can be large; an effect the other way counts as inactive or inconclusive. On the % scale 0 is the no-effect control and ±100 the full control effect.

SMILES	ELG1 repair inh	RORg inh	DT40 TDP1 no CPT	VP16 counter	IL-1B inflam inh	TDP1 cell CPT
Cc1nnc(N/N=C/c2ccccc2F)n1N	-5%	-36%	15%	?	0	-14%
COc1ccccc1NC(=S)NCCSc1ccc(Cl)cc1	-4%	18µM*	-22%	?	0	-2%
COc1cc2nc(NCc3ccccc3Cl)n3nc(-c4cccnc4)nc3c2cc1OC	nt	nt	-16%	nt	nt	3%
CC(C)OCCCn1c(-c2ccco2)nc2nc3ccccc3nc21	?	1%	23µM*	0%[0.365 µM]	-17	?
CC1(C(=O)Nc2ccc(Cl)c(C(F)(F)F)c2)Cc2c(-c3cccc(C(N)=O)c3)ccnc2O1 (stereo not given)	nt	nt	6.5µM*	nt	0	10µM*
CCN1CCC(N(Cc2ccc3c(c2)OCO3)C(=O)Nc2cc(Cl)ccc2C(=O)OC)CC1	nt	nt	7.3µM*	nt	nt	13µM*
CC1(C)CC(=O)c2cc(C(=O)NCCc3ccccc3)c(=O)[nH]c2C1	nt	nt	-27%	nt	nt	-23%
C=CCCCCCCCCCBr	nt	3%	nt	1%	nt	nt
CC(C)(C)OC(=O)NCC1CCC(C(=O)NC[C@H](CC(=O)O)c2ccc(Cl)cc2)CC1 (stereo not given in full)	-3%	15%	-5%	3%	-4	-6%
COc1ccc(N2CCN(CCCNC(=O)CN3C(=O)COc4ccccc43)CC2)cc1	8%	-25%	-4%	-13%	-19	?
O=C(CSc1nc(=O)[nH]c2c1CCC2)NCc1ccc(F)cc1	nt	nt	-10%	nt	nt	17%
O=C(NCc1cccs1)C(=O)NCC(c1ccco1)N1CCN(c2ccccc2F)CC1 (stereo not given)	18µM*	11%	?	-10%	17	23µM*
CCOc1ccc(CCNC(=O)Cn2ncn3c(cc4sc(C)cc43)c2=O)cc1OCC	nt	nt	?	nt	nt	1%
COc1ccc(-c2csc(NC(=O)CN3C(=O)C4CCCCC4C3=O)n2)cc1OC (stereo not given)	-27%	14%	-28%	-6%	i	-1%
CCOC(=O)c1c(C)oc2nc(C)nc(NCc3cccc(OC)c3)c12	nt	nt	?	nt	nt	16µM*
CC(C)(C)c1cc(O)c(C(C)(C)C)cc1O	nt	-32%	12µM*!	-18%	nt	11µM*!
O=C(/C=C/Nc1ccccc1O)c1ccco1	?	?	?	2%	4	?
CCOc1ccc(C(=O)c2oc3ccccc3c2NC(=O)c2cc(-c3ccc(C)cc3)on2)cc1	nt	nt	-1%	nt	nt	-14%
COC(=O)c1cc(NS(=O)(=O)c2ccc(N3CCC(C)CC3)c([N+](=O)[O-])c2)cc(C(=O)OC)c1	4%	4%	-26%	2%	26	4%
CC(C)(C)n1nnnc1C(c1ccncc1)N1CCN(C2CCCCC2)CC1 (stereo not given)	-3%	2%	0%	18%	13	0%
O=C(c1ccc(OC2CCN(Cc3ccc(C(F)(F)F)cc3)CC2)cc1)N1CCCCC1	?	?	21µM*	-2%	4	?
C#Cc1ccc(CN2CCC(C(=O)Nc3ccc(Oc4ccccc4)nc3)CC2)cc1	?	-22%	?	?	?	15µM*
CC(=O)c1cccc(NCC(=O)Nc2cccc(S(=O)(=O)N3CCCCC3)c2)c1	?	nt	?	nt	-6	?
O=C(NC1CCCCC1)n1c(=O)oc2ccc(Cl)cc21	25%	29%	13µM*	5%	-5	12µM*
Cc1ccc(S(=O)(=O)NCCNC(=O)c2ccccc2)cc1	-6%	4%	-7%	1%	5	-5%
SMILES	ELG1 repair inh	RORg inh	DT40 TDP1 no CPT	VP16 counter	IL-1B inflam inh	TDP1 cell CPT
COc1cc(C(C[N+](=O)[O-])c2c(C)cc3ccccn23)ccc1O (stereo not given)	14%	16µM*	13µM*	?	-97*	8.2µM*
CCOC(=O)OCC1OC(C#Cc2ccc(F)cc2F)C=CC1OC(=O)OCC (stereo not given)	nt	5%[10 µM]	nt	16%[10 µM]	nt	nt
CC12C=C(/C=C/c3ccc(Br)cc3)C(C)(C1)[C@H](c1ccc(Br)cc1)CC2=O (stereo not given in full)	nt	1%	nt	2%	nt	nt
CCCCn1nnnc1C(c1ccccc1)N1CCN(c2ncccc2C(F)(F)F)CC1 (stereo not given)	nt	nt	18µM*	nt	-51*	?
Cc1ccc(NC2CC(=O)N(CCc3ccccc3)C2=O)cc1 (stereo not given)	-6%	4µM*	-21%	-11%	-2	?
Cc1ccc(-c2nc3cnccn3c2Nc2ccc3c(c2)OCCO3)o1	?	-12%[0.365 µM]	-17%	nt	49	?
CCOc1ccccc1CNC(=O)c1cc2oc3ccccc3c2n1CC	?	17%	18µM*	-1%	?	26µM*
CC1CCCC(C)N1C(=O)COC(=O)c1ccc(Br)o1 (stereo not given)	0%	nt	5%	nt	-3	3%
Cc1c(CN(C)C(=O)c2sc3cc(Cl)ccc3c2Cl)cnn1C	2%	13%	21µM*	?	?	15µM*
COC(F)(F)C(Cl)Cl	nt	7%	-4%	-3%	nt	1%
O=C(CCCl)N1c2ccccc2C=Cc2ccccc21	nt	nt	15µM*	nt	-29	?
C=CCn1c(SCC(=O)c2c(N)n(C)c(=O)n(C)c2=O)nc2sc(C)c(C)c2c1=O	?	24%	?	-11%	0	-16%
O=C(NCCc1nnc2n1CCN(Cc1ccc(F)c(F)c1)CC2)c1ccoc1	nt	nt	-17%	nt	nt	8%
Cc1cc2c(c(=O)n1Cc1cccnc1)C(Cc1ccccc1)C(C#N)=C(N)O2 (stereo not given)	-16%	?	-17%	14µM*	-8	-20%
COc1cc2c(cc1OC)C(C(=O)c1ccc(OC)c(OC)c1O)=NCC2	nt	0%	-24%[9.04 µM]	-9%	nt	-14%[9.04 µM]
